Results reported in PubChem BioAssay AID504408 (Broad Institute, 2011).
The whole screen tested about 300,000 compounds, of which about 5,200 (1.7%) were called active. What follows is part of a selection rich in actives, with near analogues and random picks from the rest. Values without a mark were called inactive.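 Rule for the calls: active = mean replicate activation of at least 50% with a set share of replicates each reaching 50%; inconclusive = only one of those two conditions met; inactive = mean below 50% and too few replicates reaching it.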

assay: HSF-1 response element luciferase induction – NIH3T3-HGL cells, MG132 stress, luminescence, single point, primary screen (AID 504408); conditions: NIH3T3-HGL HSF-1 luciferase reporter, MG132, 8 h; at 9 µM; hits give high values; 100% = twice DMSO control signal;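 note: 0% = median of the neutral control wells and 100% = twice that signal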

Row | Structure (SMILES) | activation
1 | O=C(NCCN1CCCC(O)C1)c1cc(COc2c(F)cccc2F)on1 (configuration not stated) | -5.99%
2 | O=C1[C@H]2[C@@H](c3ccc(Cl)cc3)N3C(=O)N(c4cccc(F)c4)C(=O)[C@@]3(Cc3ccccc3)[C@H]2C(=O)N1C1CCCCC1 | -0.394%
3 | COc1ccc(F)cc1S(=O)(=O)Nc1ccc2c(c1)OCO2 | 53.7% (active)
4 | O=C(COC(=O)c1ccccn1)NNC(=O)c1ccc([N+](=O)[O-])cc1 | 5.44%
5 | Cn1c(CN2CCOCC2)nc2cc(NC(=O)c3ccc(Cl)cc3)ccc21 | 70% (active)
6 | O=C(Nc1ccncc1)c1c(F)cccc1F | -55.9%
7 | O=S(=O)(O)Oc1c[nH]c2ccccc12 | -0.476%
8 | COc1ccc(C(=O)n2nc(C)c(Br)c2C)cc1OC | 6.57%
9 | CN1CCN(C2Cc3ccc(Cl)cc3Sc3ccc(F)cc32)CC1 (configuration not stated) | -3.39%
10 | Cc1cc(C)nc(SCC(=O)c2ccc(Cl)cc2)n1 | -1.86%
11 | CCOc1ccc(S(=O)(=O)Nc2ccc(C(=O)NCCCN3CCCC3=O)cc2)cc1 | 4.33%
12 | O=[N+]([O-])c1cccc(C=NN=Cc2ccccc2O)c1 | -25.2%
13 | CCN1C(=O)[C@H]2[C@@H](c3ccc(-c4ccc(OC)cc4)cc3)N[C@@](Cc3ccccc3)(C(=O)OC)[C@H]2C1=O | 22.5%
14 | CC(=O)NCCc1nc2cc(NC(=O)c3ccccc3)ccc2n1C | -16.5%
15 | COc1ccc(C(=O)CCc2ccccc2O)c(OC)c1 | 58% (active)
16 | Cc1ccc(S(=O)(=O)CCC(=O)OCC(=O)N(C)C2CCS(=O)(=O)C2)cc1 (configuration not stated) | 2.33%
17 | COC(=O)c1cc(NC(=O)Cc2ccccc2[N+](=O)[O-])ccc1Cl | -11.7%
18 | Cc1cccc(NC(=S)Nc2ccc(Br)cc2)c1 | 46.2%
19 | COc1cccc(NC(=S)NCc2ccccn2)c1 | 15.3%

Row | Structure (SMILES) | activation
20 | COc1ccc(NC(=O)c2cc(-c3cc(OC)c(OC)c(OC)c3)nc3ccccc23)c(OC)c1 | -3.17%
21 | CCc1ccc(C(=O)NNC(=O)C2CCN(c3ncnc4sc(C)c(C)c34)CC2)cc1 | -1.58%
22 | O=C(NCCC1CCCCN1S(=O)(=O)c1cccs1)C(=O)Nc1ccc(F)cc1F (configuration not stated) | -7.29%
23 | CSc1ccc(/C=C2\NC(=O)NC2=O)cc1 | 20.8%
24 | O=C(c1ccc(NS(=O)(=O)c2ccc3[nH]c(=O)[nH]c3c2)cc1)N1CCCCC1 | 12.7%
25 | O=C(c1ccccc1F)N1CCN(S(=O)(=O)c2ccc(Br)cc2)CC1 | -5.95%
26 | C/C(=N\Nc1nc2ccccc2[nH]1)c1cccs1 | 106% (active)
27 | Cc1ccc(NC(=S)NC(=O)/C=C/c2ccc(Cl)cc2)cc1 | 8.91%
28 | Cc1c(NC(=O)CN(C)CC(=O)Nc2ccc(F)c(F)c2F)c(=O)n(-c2ccccc2)n1C | 1.95%
29 | COc1ccc(C2=NN(C(C)=O)C(c3ccccc3)C2)cc1 (configuration not stated) | 21.6%
30 | O=C(Nc1ccncc1)c1ccc([N+](=O)[O-])cc1Cl | 23.1%
31 | C#CCOc1ccccc1/C=C1/C(=O)ON=C1C | -2.14%
32 | Cc1cccn2c(=O)nc(SCC(=O)NCc3ccccc3Cl)nc12 | 0.293%
33 | O=[N+]([O-])c1ccc(O)c(/C=N/Nc2ccccc2[N+](=O)[O-])c1 | -10.2%
34 | Cc1nc(NC(=O)c2ccc3c(c2)OCCO3)ccc1Br | 58.7% (active)
35 | CCOC(=O)c1ccc(NC(=S)N2CCCC2)cc1 | 17.9%
36 | O=C(CSc1ccc(-c2cccs2)nn1)Nc1ccccc1F | -2.98%
37 | O=C(CCN1C(=O)C2CCCCC2C1=O)Nc1ccc(OC(F)F)cc1 (configuration not stated) | 20.6%
38 | Nc1ccccc1/C=N\N=C/c1ccccc1N | 1.94%

Row | Structure (SMILES) | activation
39 | CCCC(=O)N(CCN1CCOCC1)c1nc2ccc(OCC)cc2s1 | 5.04%
40 | COc1ccc(C2CC(c3cccs3)=NN2c2nc(C)c(C(C)=O)s2)cc1OC (configuration not stated) | 149% (active)
41 | CCOc1ccc(/C=C/C(=O)OCC(=O)c2ccccc2OC)cc1OC | 1.42%
42 | O=C(OCC(=O)N1CCCC1=O)c1cc(S(=O)(=O)N2CCOCC2)ccc1Cl | -4.42%
43 | COc1ccc(S(=O)(=O)N2CCC(C(=O)N3CCc4ccccc4C3)CC2)cc1OC | -2.14%
44 | Cc1nc2ccccc2c(=O)n1Cc1ccc([N+](=O)[O-])cc1 | 7.48%
45 | Cc1cn(COC/C=C/c2ccccc2)c(=O)[nH]c1=O | -6.12%
46 | N#C/C(=C(\O)C(F)(F)F)c1nnc2n1CCCCC2 | 55.4% (active)
47 | COc1ccc2c(c1)CCc1c(C(=O)N3CCc4ccccc4C3)noc1-2 | 6.07%
48 | CCOC(=O)/C(C#N)=C/c1ccc(N2CCCCC2)cc1 | 54.1% (active)
49 | O=C(CN1CCOCC1)Nc1cccc([N+](=O)[O-])c1 | 8.61%
50 | NC(=O)NC(=O)C(OC(=O)CCNS(=O)(=O)c1ccccc1)c1ccccc1 (configuration not stated) | 18.2%
51 | CC(=O)N1CCN(C(=O)c2cc(-c3ccc(C)o3)nc3ccccc23)CC1 | -3%
52 | CCC(=O)N1CCc2cc(Br)c(S(=O)(=O)NCCN3CCCCC3CC)cc21 (configuration not stated) | -1.08%
53 | CC1(C)O[C@H]2CC(=O)OCC23[C@H]2CC[C@@]4(C)[C@H](c5ccoc5)OC(=O)[C@H]5O[C@]54[C@]2(C)C(=O)C[C@@H]13 (some centres not stated) | 0.574%
54 | O=C(Nc1cccc2ncccc12)C(Cl)(Cl)Cl | -66%
55 | CC(=O)c1sc(N/N=C/c2ccc(C(C)C)cc2)nc1C | 59.6% (active)
56 | O=C(Nc1c(Br)cc2c(c1Br)Cc1ccccc1-2)C(F)(F)F | -5.38%
57 | Cc1cccc(NC(=O)c2ccc([N+](=O)[O-])o2)c1 | 56.4% (active)
